Assay [1] has as its target Estrogen receptor beta (Homo sapiens) (UniProt Q92731). Put plainly: qHTS assay to identify small molecule agonists of the estrogen receptor beta (ER-beta) signaling pathway (AID 1259377; active = well fitted activation curve with a large enough effect in the signal ratio in the repeat runs, not every such curve was filed as active; the % refers to the signal ratio; also: potency is read from the fitted curve at half-maximal effect). The procedure, abridged:
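ER-beta-UAS-bla HEK293T cells in medium with 2% charcoal-stripped FBS were exposed to compounds for 16 h at 37C. Beta-lactamase reporter activity was read as fluorescence after 2 h with LiveBLAzer B/G FRET substrate at room temperature.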
On the technique in general: In qHTS, concentration-response curves come from the screen itself.

Assay [2] is described as follows: qHTS assay to identify small molecule agonists of the androgen receptor (AR) signaling pathway in the presence of an antagonist - cell viability counter screen (AID 1259379). Also: series mostly up to about 92 µM; nearly all actives have a fitted effect of over 25% in size. The procedure, abridged: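 MDA-kb2 human breast carcinoma cells (stable MMTV-luciferase, AR/GR responsive) were seeded 3,000 cells/well, pre-incubated 5 hr at 37C without CO2, then given 3.0uM nilutamide and compounds at 15 concentrations for 16 hr. Viability was read by CellTiter-Fluor fluorescence.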

A short description of assay [3]: qHTS assay to identify small molecule agonists of the estrogen receptor beta (ER-beta) signaling pathway - cell viability counter screen (AID 1259380). Also: nearly all actives have a fitted effect of over 30% in size. Also: potency is read from the fitted curve at half-maximal effect. The procedure, abridged:
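ER-beta-UAS-bla HEK293T cells in medium with 2% charcoal-stripped FBS were preincubated 6 hr at 37C, dosed with compound in DMSO for 16 hr, then after the bla read, CellTiter-Glo was added for 30 min at room temperature; luminescence recorded.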

The target in assay [4] is Androgen receptor (Homo sapiens) (UniProt P10275). Put plainly: qHTS assay to identify small molecule agonists of the androgen receptor (AR) signaling pathway in the presence of an antagonist (AID 1259381; calls by dose curve; also: nearly all actives have a fitted effect of over 15% in size). The method in brief:
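MDA-kb2 human breast carcinoma cells carrying an MMTV-luciferase reporter (AR- and GR-responsive) were treated with compounds at 15 concentrations plus 3.0uM final nilutamide for 16hr at 37C without CO2; luminescence was read after ONE-Glo addition.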

Assay [5] is described as follows: qHTS assay to identify small molecule antagonists of the estrogen receptor beta (ER-beta) signaling pathway - cell viability counter screen (AID 1259382). Also: series mostly up to about 92 µM; nearly all actives have a fitted effect of over 55% in size. The method in brief:
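ER-beta-UAS-bla HEK293T cells (2,000/well, 2% charcoal-stripped FBS) were pre-incubated 6 hr at 37C, then given compound plus 1nM final 17-beta-estradiol for 16 hr. Viability was read in the same wells by CellTiter-Glo luminescence after 30 min at room temperature.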

Assay [6] is described as follows: qHTS assay to identify small molecule agonists or antagonists of the thyroid stimulating hormone receptor (TSHR) signaling pathway - wild type cell line counter screen (AID 1259384; calls by dose curve). The procedure, abridged:
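Wild-type Hek293 cells, 800/well, 18 h at 37C, then compound with Ro20-1724 for 30 min RT. cAMP by HTRF (cAMP-d2/anti-cAMP cryptate), 1 h RT, fluorescence read. 15 concentrations, triplicates.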

For assay [7], the target named is Thyrotropin receptor (Homo sapiens) (UniProt P16473). Nature of the assay: qHTS assay to identify small molecule antagonists of the thyroid stimulating hormone receptor (TSHR) signaling pathway (AID 1259385; calls by dose curve; also: nearly all actives have a fitted effect of over 20% in size). The method in brief:
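TSHR-HEK293 cells (800/well) plated 18 h, then compounds with Ro20-1724 and TSH at 1.5 ng/mL final, 30 min at room temperature. cAMP quantified by HTRF (cAMP-d2/anti-cAMP-cryptate, 1 h); 15 concentrations in triplicate.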

Assay [8] can be described thus: qHTS assay to identify small molecule agonists of the estrogen receptor alpha (ER-alpha) signaling pathway in the presence of an antagonist - cell viability counter screen (AID 1259386).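 Also: cells exposed to compounds for 22 h at 37 °C before the viability read; nearly all actives have a fitted effect of over 30% in size.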 Also: potency is read from the fitted curve at half-maximal effect. The procedure, abridged:
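VM7Luc4E2 cells (endogenous full-length ER-alpha, 4×ERE-luciferase) were held 5 days in phenol red-free medium with 10% charcoal-stripped FBS, plated, then given 10.0nM ICI-182,780 and compounds at 15 concentrations for 22hr at 37C; viability read by CellTiter-Fluor fluorescence.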

For assay [9], the target named is Progesterone receptor (Homo sapiens) (UniProt P06401). Nature of the assay: qHTS assay to identify small molecule agonists of the progesterone receptor (PR) signaling pathway (AID 1346784; calls by dose curve; also: nearly all actives have a fitted effect of over 30% in size; also: potency is read from the fitted curve at half-maximal effect). The procedure, abridged:
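PR-UAS-bla HEK 293T cells (beta-lactamase reporter under UAS) in 2% charcoal-stripped FBS, dosed with 23 nL compound after 6 hr, incubated 16hr at 37C. LiveBLAzer B/G FRET substrate added, fluorescence read after 2 hours.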

The target is the same in assay [10]. Put plainly: qHTS assay to identify small molecule antagonists of the progesterone receptor (PR) signaling pathway (AID 1346795; active = well fitted inhibition curve with a large enough effect in the signal ratio in the repeat runs, not every such curve was filed as active; the % refers to the signal ratio). The method in brief: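 PR-UAS-bla HEK293T cells with beta-lactamase reporter under UAS control, in 2% charcoal-stripped FBS, treated with compounds plus 1 nM promegestone (R5020, final) for 16 hr at 37C. Read-out: FRET beta-lactamase substrate fluorescence after 2 hr at room temperature.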

Assay [11] in a line: qHTS assay to identify small molecule antagonists of the progesterone receptor (PR) signaling pathway - cell viability counter screen (AID 1346798). Also: series mostly up to about 92 µM; nearly all actives have a fitted effect of over 50% in size. The procedure, abridged: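 PR-UAS-bla HEK293T cells, 3,000/well in 2% charcoal-stripped FBS medium, dosed with compounds plus R5020 agonist and incubated 16 h at 37C. Viability then measured in the same wells by CellTiter-Glo luminescence after 30 min at RT.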

Assay [12] is described as follows: qHTS assay to identify small molecule agonists of the progesterone receptor (PR) signaling pathway - cell viability counter screen (AID 1346799; calls by dose curve; also: nearly all actives have a fitted effect of over 45% in size). The procedure, abridged: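 Counter screen in the PR-UAS-bla HEK293T wells (2% charcoal-stripped FBS, 16 h compound exposure at 37 C) after the bla read. CellTiter-Glo added, 30 min at room temperature, luminescence read as cell viability.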

Assay [13] is described as follows: qHTS assay to identify small molecule antagonists of the TGF-beta/Smad signaling pathway - cell viability counter screen (AID 1346824). Also: nearly all actives have a fitted effect of over 50% in size. The procedure, abridged:
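SBE-bla HEK 293T cells, incubated overnight, then compound plus 0.25 ng/mL TGF-beta1 (stock added) for 5 hr at 37 C. Viability was read in the same wells by CellTiter-Glo luminescence after 30 min at room temperature.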

A short description of assay [14]: qHTS assay to identify small molecule agonists of the TGF-beta/Smad signaling pathway (AID 1346859; active = well fitted activation curve with a large enough effect in the signal ratio in the repeat runs, not every such curve was filed as active; the % refers to the signal ratio; also: series mostly up to about 77 µM). The procedure, abridged:
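SBE-bla HEK293T cells plated overnight, then compound exposure for 5 h at 37 C. Beta-lactamase reporter read with LiveBLAzer B/G FRET substrate after 2 h at room temperature, fluorescence at 405 nm excitation, 460/530 nm emission.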

Assay [15] deals with Thyrotropin-releasing hormone receptor (Homo sapiens) (UniProt P34981). Nature of the assay: qHTS assay to identify small molecule antagonists of the thyrotropin-releasing hormone receptor (TRHR) signaling pathway (AID 1346877; active = well fitted inhibition curve with a large enough effect in the repeat runs, not every such curve was filed as active; also: series mostly up to about 51 µM). The method in brief:
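TRHR-expressing HEK293 cells were seeded, cultured 18 h at 37 °C, then loaded with calcium dye for 2 h. Compounds were pre-incubated 5 min at room temperature before 1 nM TRH (final) was added, and kinetic fluorescence was recorded for 3 min.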

The target is the same in assay [16]. Nature of the assay: qHTS assay to identify small molecule agonists of the thyrotropin-releasing hormone receptor (TRHR) signaling pathway (AID 1346891; calls by dose curve; also: series mostly up to about 58 µM). The method in brief:
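HEK293 cells expressing TRHR plated 18 h at 37 C/5% CO2, calcium dye-loaded 2 h at 37 C, then compound added (agonist mode); kinetic calcium fluorescence read 3 min at 1 s intervals; 15 concentrations in triplicate.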

A short description of assay [17]: Human pregnane X receptor (PXR) small molecule agonists, qHTS cell viability counter screen (AID 1346977). Also: nearly all actives have a fitted effect of over 50% in size. The method in brief: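 PXR-Luc HepG2 cells (2,000/well, 5% charcoal-stripped FBS) preincubated 5 hr, then exposed to compounds 24 hr at 37 C. Viability read in the same wells by CellTiter-Fluor fluorescence, reagent added at 23 hr, 1 hr incubation.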
Assay [18] addresses Estrogen receptor (Homo sapiens) (UniProt P03372). Nature of the assay: qHTS assay to identify small molecule agonists of the estrogen receptor alpha (ER-alpha) signaling pathway in the presence of an antagonist (AID 1259383; calls by dose curve; also: top concentration of the series differs between compounds; nearly all actives have a fitted effect of over 15% in size). The method in brief:
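VM7Luc4E2 cells (endogenous full-length ER-alpha, 4×ERE-luciferase) were precultured 5 days in phenol red-free medium with 10% charcoal-stripped FBS, given 10.0nM ICI-182,780 (final), then treated with compounds at 15 concentrations for 22hr at 37C; luminescence read with ONE-Glo.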

Assay [19] can be described thus: qHTS assay to identify small molecule agonists of the TGF-beta/Smad signaling pathway - cell viability counter screen (AID 1346829). Also: top concentration of the series differs between compounds; nearly all actives have a fitted effect of over 45% in size. The procedure, abridged:
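Luminescence from CellTiter-Glo, read after a 30 min room-temperature incubation, gives cell viability of SBE-bla HEK 293T cells treated 5 hr with compounds at 37 C.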

Assay [20] deals with Estrogen receptor beta (Homo sapiens) (UniProt Q92731). Put plainly: qHTS assay to identify small molecule antagonists of the estrogen receptor beta (ER-beta) signaling pathway (AID 1259378; active = well fitted inhibition curve with a large enough effect in the signal ratio in the repeat runs, not every such curve was filed as active; the % refers to the signal ratio). The method in brief: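 ER-beta-UAS-bla HEK293T cells in 2% charcoal-stripped FBS medium treated with compound plus 1nM final 17-beta-estradiol for 16 hr at 37C. Beta-lactamase reporter read by FRET substrate fluorescence after 2 hours at room temperature.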

Values joined by “and” are separate entries in the source; they are usually repeats but may differ in a detail not shown here. Identical values can stand only once. Results filed as inconclusive are left out. Where a structure was tested more than once in an assay, its records may differ in their call. Active and inactive are the calls of the source. Unless noted, calls follow the shape of the dose curve; as a rule, active = well fitted curve in the direction sought with a large enough effect in the repeat runs; inconclusive = weak or mixed curves; inactive = no such curve, though single readings can be large; an effect the other way counts as inactive or inconclusive.

Sequence of Estrogen receptor (Homo sapiens) (P03372 whole entry, looked up): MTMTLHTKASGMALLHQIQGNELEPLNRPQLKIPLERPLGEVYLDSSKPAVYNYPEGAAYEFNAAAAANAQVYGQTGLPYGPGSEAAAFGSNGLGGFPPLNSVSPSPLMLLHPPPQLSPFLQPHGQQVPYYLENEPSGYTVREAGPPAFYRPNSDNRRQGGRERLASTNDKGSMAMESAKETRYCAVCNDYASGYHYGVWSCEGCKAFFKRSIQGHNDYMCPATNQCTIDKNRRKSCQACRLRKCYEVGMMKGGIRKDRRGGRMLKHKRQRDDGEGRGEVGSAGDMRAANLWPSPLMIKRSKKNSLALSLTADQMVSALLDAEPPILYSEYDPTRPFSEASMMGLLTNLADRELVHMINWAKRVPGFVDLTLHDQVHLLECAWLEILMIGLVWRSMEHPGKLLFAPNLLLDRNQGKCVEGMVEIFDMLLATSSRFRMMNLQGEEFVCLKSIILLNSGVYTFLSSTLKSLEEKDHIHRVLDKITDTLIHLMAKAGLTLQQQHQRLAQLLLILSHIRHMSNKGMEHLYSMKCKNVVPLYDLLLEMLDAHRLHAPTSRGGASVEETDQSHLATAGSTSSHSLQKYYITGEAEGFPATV
Sequence of Estrogen receptor beta (Homo sapiens) (Q92731 whole entry, looked up): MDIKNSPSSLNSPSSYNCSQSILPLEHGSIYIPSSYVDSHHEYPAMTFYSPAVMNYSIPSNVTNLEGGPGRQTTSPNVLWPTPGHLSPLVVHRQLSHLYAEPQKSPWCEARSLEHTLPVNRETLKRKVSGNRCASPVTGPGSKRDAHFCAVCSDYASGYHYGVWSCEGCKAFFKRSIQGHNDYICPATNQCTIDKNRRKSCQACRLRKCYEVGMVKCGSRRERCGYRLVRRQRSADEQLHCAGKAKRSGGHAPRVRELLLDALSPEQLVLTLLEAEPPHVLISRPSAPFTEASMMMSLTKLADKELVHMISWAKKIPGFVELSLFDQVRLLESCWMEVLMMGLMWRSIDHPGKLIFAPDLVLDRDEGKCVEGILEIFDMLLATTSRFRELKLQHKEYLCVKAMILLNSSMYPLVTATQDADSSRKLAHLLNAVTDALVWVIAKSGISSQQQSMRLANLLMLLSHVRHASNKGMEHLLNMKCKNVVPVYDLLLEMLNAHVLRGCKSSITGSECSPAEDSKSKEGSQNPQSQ
Sequence of Thyrotropin-releasing hormone receptor (Homo sapiens) (P34981 whole entry, looked up): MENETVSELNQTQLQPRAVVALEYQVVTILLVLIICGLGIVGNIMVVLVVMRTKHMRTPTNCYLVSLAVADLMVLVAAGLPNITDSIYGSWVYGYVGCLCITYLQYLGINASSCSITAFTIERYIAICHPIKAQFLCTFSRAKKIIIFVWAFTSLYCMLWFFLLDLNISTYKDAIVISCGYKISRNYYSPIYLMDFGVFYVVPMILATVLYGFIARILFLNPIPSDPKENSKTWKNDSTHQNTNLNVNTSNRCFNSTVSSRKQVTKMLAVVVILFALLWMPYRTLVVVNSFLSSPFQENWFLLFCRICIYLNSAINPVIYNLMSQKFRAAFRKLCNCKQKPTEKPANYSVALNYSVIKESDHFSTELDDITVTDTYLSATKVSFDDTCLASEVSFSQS
Sequence of Thyrotropin receptor (Homo sapiens) (P16473 whole entry, looked up): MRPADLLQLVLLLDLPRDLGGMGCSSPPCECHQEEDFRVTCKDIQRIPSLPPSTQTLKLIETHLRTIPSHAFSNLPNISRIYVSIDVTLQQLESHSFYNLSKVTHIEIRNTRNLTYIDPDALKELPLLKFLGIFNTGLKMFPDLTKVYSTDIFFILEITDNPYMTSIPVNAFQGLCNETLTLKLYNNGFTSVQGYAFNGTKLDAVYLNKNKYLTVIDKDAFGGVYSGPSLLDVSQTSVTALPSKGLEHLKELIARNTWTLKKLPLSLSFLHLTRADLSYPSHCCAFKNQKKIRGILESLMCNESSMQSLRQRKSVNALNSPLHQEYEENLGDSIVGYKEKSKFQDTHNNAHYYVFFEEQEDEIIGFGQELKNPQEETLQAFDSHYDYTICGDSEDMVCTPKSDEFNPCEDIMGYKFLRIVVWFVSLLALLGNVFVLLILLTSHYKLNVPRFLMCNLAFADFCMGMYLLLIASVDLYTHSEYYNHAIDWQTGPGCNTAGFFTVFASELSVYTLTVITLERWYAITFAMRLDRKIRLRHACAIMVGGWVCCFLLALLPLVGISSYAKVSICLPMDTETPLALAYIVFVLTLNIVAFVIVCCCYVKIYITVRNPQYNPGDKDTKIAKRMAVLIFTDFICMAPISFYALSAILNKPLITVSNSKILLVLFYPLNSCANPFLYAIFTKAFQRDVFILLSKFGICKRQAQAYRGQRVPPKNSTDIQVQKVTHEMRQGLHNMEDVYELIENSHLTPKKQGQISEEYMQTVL
Sequence of Progesterone receptor (Homo sapiens) (P06401 whole entry, looked up): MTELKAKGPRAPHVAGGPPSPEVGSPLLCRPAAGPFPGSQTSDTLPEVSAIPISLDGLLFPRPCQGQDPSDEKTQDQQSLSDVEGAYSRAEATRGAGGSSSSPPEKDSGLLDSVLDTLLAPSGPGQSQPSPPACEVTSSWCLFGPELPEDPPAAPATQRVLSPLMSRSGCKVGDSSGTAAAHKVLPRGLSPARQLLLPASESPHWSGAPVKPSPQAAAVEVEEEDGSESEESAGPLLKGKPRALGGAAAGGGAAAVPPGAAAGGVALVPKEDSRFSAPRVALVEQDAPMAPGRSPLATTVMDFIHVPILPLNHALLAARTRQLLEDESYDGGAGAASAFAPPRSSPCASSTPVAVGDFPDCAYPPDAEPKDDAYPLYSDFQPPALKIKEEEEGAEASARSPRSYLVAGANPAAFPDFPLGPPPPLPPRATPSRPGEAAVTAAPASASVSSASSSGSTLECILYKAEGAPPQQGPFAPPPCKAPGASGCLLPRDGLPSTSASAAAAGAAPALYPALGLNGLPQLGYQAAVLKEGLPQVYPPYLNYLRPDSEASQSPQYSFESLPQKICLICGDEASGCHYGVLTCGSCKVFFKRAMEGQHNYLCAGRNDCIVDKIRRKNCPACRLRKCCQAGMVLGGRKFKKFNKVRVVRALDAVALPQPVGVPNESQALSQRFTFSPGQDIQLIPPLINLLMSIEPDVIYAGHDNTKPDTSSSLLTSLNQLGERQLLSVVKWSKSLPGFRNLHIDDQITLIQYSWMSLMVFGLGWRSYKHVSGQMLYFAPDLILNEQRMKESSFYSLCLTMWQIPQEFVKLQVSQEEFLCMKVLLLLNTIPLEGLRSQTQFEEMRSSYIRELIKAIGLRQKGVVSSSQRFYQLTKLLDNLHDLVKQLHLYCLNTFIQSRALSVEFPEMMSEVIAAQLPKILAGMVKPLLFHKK
Sequence of Androgen receptor (Homo sapiens) (P10275 whole entry, looked up): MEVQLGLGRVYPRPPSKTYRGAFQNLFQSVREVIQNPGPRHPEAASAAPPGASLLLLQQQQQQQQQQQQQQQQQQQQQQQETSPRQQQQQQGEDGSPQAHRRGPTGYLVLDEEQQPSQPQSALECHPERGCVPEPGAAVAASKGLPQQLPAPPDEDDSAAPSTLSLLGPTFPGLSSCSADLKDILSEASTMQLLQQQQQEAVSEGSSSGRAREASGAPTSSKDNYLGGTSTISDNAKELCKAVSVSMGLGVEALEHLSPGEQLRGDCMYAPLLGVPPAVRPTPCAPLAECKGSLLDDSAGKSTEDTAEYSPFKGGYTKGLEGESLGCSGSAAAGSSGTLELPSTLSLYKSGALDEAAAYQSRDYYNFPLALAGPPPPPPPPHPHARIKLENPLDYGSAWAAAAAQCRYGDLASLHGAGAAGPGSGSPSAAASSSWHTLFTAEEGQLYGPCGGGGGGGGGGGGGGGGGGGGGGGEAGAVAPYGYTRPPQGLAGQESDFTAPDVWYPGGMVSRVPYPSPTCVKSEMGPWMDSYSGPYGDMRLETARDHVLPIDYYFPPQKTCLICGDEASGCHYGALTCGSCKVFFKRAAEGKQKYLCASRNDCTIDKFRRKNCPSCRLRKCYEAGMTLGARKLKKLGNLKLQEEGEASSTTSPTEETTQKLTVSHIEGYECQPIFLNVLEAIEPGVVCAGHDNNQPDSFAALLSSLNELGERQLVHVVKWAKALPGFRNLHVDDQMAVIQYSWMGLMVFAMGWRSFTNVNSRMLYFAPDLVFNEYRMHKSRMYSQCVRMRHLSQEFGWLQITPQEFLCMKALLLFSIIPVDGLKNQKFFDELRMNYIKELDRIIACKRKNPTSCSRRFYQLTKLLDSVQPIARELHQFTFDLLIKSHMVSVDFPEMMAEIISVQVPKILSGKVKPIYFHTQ

With `COC(C)(C)CCCC(C)C/C=C/C(C)=C/C(=O)OC(C)C` (stereo not drawn), the Potency entry in assay [1], in [2], in [3], in assay [8], in assay [9] and in [10] was “inactive” each time. Moreover, the Potency entry in assay [11], in assay [13] and in [17] was “inactive” each time. For the same molecule, the outcome in assay [4], in [5], in assay [6], in [7], in assay [12] and in assay [14] was inactive. Besides, the call in assay [15] and in assay [16] was inactive.
Consider `Nc1ncc([N+](=O)[O-])s1`, for which the Potency result in [1], in assay [2], in [3], in assay [9], in assay [10] and in [11] was “inactive” in each case. In addition, the Potency entry in [13] and in assay [19] was “inactive” each time. Also, the molecule was classed as inactive in assay [5], in assay [18], in assay [6], in assay [7] and in assay [12]. In assay [8], the Potency is 54.9 µM (active) and inactive.
For the molecule `c1ccc2c(c1)CCCC2`, the Potency entry in [1], in [2], in [3], in assay [8], in assay [9] and in [10] was “inactive” each time. Also, the Potency result in assay [11], in assay [13] and in [19] was “inactive” throughout. Also, the outcome in assay [4], in [5], in assay [18], in [6], in [7] and in [12] was inactive. Also, the outcome in assay [14], in assay [15] and in assay [16] was inactive.
As for `Nc1cccc(Cl)c1`, the Potency entry in assay [1], in [2], in assay [3], in [8], in assay [9] and in assay [10] was “inactive” in each case. The Potency result in [11], in assay [13], in assay [19] and in assay [17] was “inactive” each time. Also, the molecule was classed as inactive in assay [5], in assay [18], in assay [6], in [7] and in assay [12].
For the molecule `N#CN=C(N)N`, the Potency result in assay [1], in [2], in assay [3], in assay [8], in assay [9] and in [10] was “inactive” throughout. Moreover, the Potency entry in assay [11], in [13] and in assay [19] was “inactive” throughout. The molecule was called inactive in [20], in assay [5], in assay [18], in assay [6], in assay [7] and in [12]. The molecule was called inactive in [15] and in [16].
Take `OC[C@@H](O)[C@H]1O[C@@H]2O[C@H](C(Cl)(Cl)Cl)O[C@@H]2[C@H]1O`: the Potency entry in [1], in assay [2], in assay [3], in [8], in [9] and in assay [10] was “inactive” throughout. The Potency entry in [11] and in assay [13] was “inactive” throughout. Besides, the call in [5], in assay [18], in assay [6], in assay [7], in assay [12] and in [15] was inactive. In assay [16], the call was inactive.
Consider `Cc1cccc(N)c1C`, for which the Potency entry in assay [1], in assay [2], in assay [3], in assay [8], in assay [10] and in [11] was “inactive” each time. In assay [13], the Potency entry was “inactive”. The molecule was called inactive in [5], in assay [18], in assay [6], in assay [7], in assay [12] and in assay [15]. Besides, in [16], the call was inactive. The Potency in assay [9] is 15.9 µM (active) and inactive.
Turning to `ClCCOCCCl`, the Potency entry in assay [1], in [2], in [3], in assay [8], in [9] and in assay [10] was “inactive” in each case. Besides, the Potency result in assay [11] and in assay [13] was “inactive” throughout. For the same molecule, the outcome in assay [5], in [6], in [7], in assay [12], in assay [15] and in assay [16] was inactive.
With `C[C@]12CC[C@H](O)CC1=CC[C@@H]1[C@@H]2CC[C@]2(C)C(=O)CC[C@@H]12`, the Potency in [1] was 386 nM (active) and 473 nM (active); in assay [3], 48.6 µM (active) and 27.3 µM (active). Besides, the Potency entry in assay [2], in [8], in assay [9], in [11], in [13] and in assay [19] was “inactive” throughout. Further, in assay [17], the Potency entry was “inactive”. Besides, the outcome in [5], in assay [6], in assay [7] and in assay [12] was inactive.
As for `NNc1ccccc1`, the Potency result in [1], in assay [2], in assay [3], in assay [8], in [9] and in assay [10] was “inactive” in each case. The Potency entry in [11], in [13], in [19] and in assay [17] was “inactive” each time. In addition, the molecule was called inactive in assay [5], in assay [6], in [7], in assay [12] and in [14].

For the origin of these results see PubChem BioAssay (Tox21).
